Sm TGR inh: qHTS Assay for the Inhibitors of Schistosoma Mansoni Peroxiredoxins. Schistosoma mansoni thioredoxin glutathione reductase (TGR), Q962Y6. purified TGR, DTNB reduction, TNB absorbance 405 nm. Potency, µM (highest dose often 114 µM), for the others: top-dose activity change, negative = inhibition, hits mostly inhibitors. 360,000 compounds, 3% hits. AID 485364, 2010; further: potency means the concentration at half of the fitted maximal effect; nearly all actives have a fitted effect of over 60% in size
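Kinetic colorimetric format: TGR-catalysed, NADPH-driven DTNB reduction monitored via TNB absorbance. Enzyme dispensed at 20 nM; compound exposure 15 min at room temperature before reaction start.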
HCMV inh: qHTS Assay for inhibitors of the human cytomegalovirus (HCMV). HFF cells, HCMV-luciferase reporter, 72 h; active compounds read low. activity change, negative = inhibition, % at 57.5 µM. 410,000 compounds, 4.5% hits; in the data active means activity change below about -60%; inconclusive means no clear call, values can overlap the other calls; inactive means above about -39%
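Inhibition of viral replication was scored as loss of reporter luminescence in HFFs infected with HCMV-luciferase (MOI 1 PFU/cell) for 72 h; compounds tested at 2 doses, normalized to buffer and Salinomycin controls.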
Pf growth 96h: Primary qHTS for delayed death inhibitors of the malarial parasite plastid, 96 hour incubation; P. falciparum luciferase reporter growth, 96 h; Potency, µM (series often up to 28.7 µM), inactives show top-dose activity change, negative = inhibition, actives largely listed as inhibitors; 320,000 compounds, 6.9% hits; further: potency means the concentration at half of the fitted maximal effect
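P. falciparum expressing integrated firefly luciferase, in erythrocytes at 2% hematocrit, 0.05% parasitemia, incubated with compounds 96 h at 37 C, 5% CO2. Growth inhibition read as loss of luminescence; two-generation exposure targets delayed-death apicoplast inhibitors.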
Giardia FBPA inh: qHTS Assay for Inhibitors of Fructose-1,6-bisphosphate Aldolase from Giardia Lamblia. purified Giardia FBPA. Potency, µM (series often up to 59.6 µM), for inactives: top-dose activity, negative = inhibition, usual class: inhibitors. 290,000 compounds, 0.71% hits. AID 2451, 2010; further: potency means the concentration at half of the fitted maximal effect; nearly all actives have a fitted effect of over 55% in size
Target sequence (A8B2U2 whole entry, looked up): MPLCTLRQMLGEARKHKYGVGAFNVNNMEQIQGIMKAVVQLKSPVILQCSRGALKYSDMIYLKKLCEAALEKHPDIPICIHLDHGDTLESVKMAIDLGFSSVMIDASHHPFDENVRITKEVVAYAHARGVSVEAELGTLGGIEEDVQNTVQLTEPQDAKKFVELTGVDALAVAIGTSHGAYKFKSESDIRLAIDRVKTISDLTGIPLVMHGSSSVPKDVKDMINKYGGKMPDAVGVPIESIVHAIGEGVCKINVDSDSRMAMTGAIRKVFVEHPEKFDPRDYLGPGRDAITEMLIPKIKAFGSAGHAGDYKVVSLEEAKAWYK
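40 nM FBPA preincubated 10 min at RT with compound (up to 57.5 uM final), then substrate plus GAPDH/TPI/NAD/arsenate coupling and diaphorase/resazurin added. Fluorescence read after 20 min at RT, 525/598 nm.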
Pf growth 48h: Primary qHTS for delayed death inhibitors of the malarial parasite plastid, 48 hour incubation | AID 504832, 2011 | P. falciparum luciferase growth in erythrocytes, 48 h | Potency, µM (top dose mostly 28.7 µM), for inactives: top-dose activity change, negative = inhibition, usual class: inhibitors | 310,000 compounds, 5.9% hits; further: potency means the concentration at half of the fitted maximal effect
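Read-out is firefly luciferase luminescence from an integrated reporter in P. falciparum, so falling signal marks reduced parasite growth. Infected erythrocytes were at 2% hematocrit and 0.1% parasitemia (final) in Albumax-supplemented RPMI 1640.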
An asterisk follows results filed as active; [ ] = dose if it differs, or a comment. This is a sample that favours compounds with a hit; in the whole collection about 14% have one here. Unless noted, the call rests on the fitted dose curve; in most records, active means well fitted curve in the direction sought with a large enough effect; inconclusive means small, poorly fitted or top-dose-only effect, or another doubt; inactive means no such curve, though single readings can be large; an effect the other way counts as inactive or inconclusive. On the % scale 0 is the no-effect control and ±100 the full control effect.

For CCn1cc(CN2CCCC(C(=O)Nc3ccc(-c4nc5ccccc5[nH]4)cc3)C2)c(C)n1 (centres undefined) the results were Sm TGR inh inconclusive, HCMV inh 44, Pf growth 96h 26% and Pf growth 48h 2.1µM*.
Screening Cc1cc2nn(-c3cccc4ccccc34)nc2cc1NC(=O)c1cccs1 returned Sm TGR inh 2%, HCMV inh -34, Pf growth 96h 7.4µM* and Giardia FBPA inh 0%.
For S=C(N/N=C/c1ccco1)NC1CC2CCC1C2 (centres undefined) the results were Sm TGR inh inconclusive, HCMV inh 7, Pf growth 96h 5.2µM* and Giardia FBPA inh 24%.
`O=C1c2ccccc2C(=O)N1Cc1nc2ccccc2c(=O)n1-c1ccc(Br)cn1` gave Sm TGR inh -5%, HCMV inh -5, Pf growth 96h 7.4µM*, Giardia FBPA inh -1% and Pf growth 48h 29%.
`CCN(CC)S(=O)(=O)c1cc(NC(=O)c2ccc(-n3cncn3)c([N+](=O)[O-])c2)ccc1C` gave Sm TGR inh -9%, HCMV inh -84*, Pf growth 96h 15µM* and Pf growth 48h 13µM*.
Nc1cc(Cl)ccc1N1CCCC1 was read as Sm TGR inh inconclusive, HCMV inh -22, Pf growth 96h inconclusive, Giardia FBPA inh -14% and Pf growth 48h 2.1µM*.
`CN(Cc1ccccc1)CC(O)COc1ccc(CNCCc2ccncc2)cc1` (centres undefined) gave Sm TGR inh -4%, HCMV inh -21, Pf growth 96h -47%, Giardia FBPA inh 2% and Pf growth 48h 5.2µM*.
For Cc1c(C(=O)N2CCCCC2)c(S(=O)(=O)N(C)Cc2ccccc2)c(C)n1C the results were Sm TGR inh 1%, HCMV inh 19, Pf growth 96h inconclusive, Giardia FBPA inh 9% and Pf growth 48h -23%.
For COc1ccc(NC(=S)NCc2ccc(F)cc2)cc1 the results were Sm TGR inh inconclusive, HCMV inh -64*, Pf growth 96h 11%, Giardia FBPA inh 3% and Pf growth 48h -15%.
For COc1ccc(CN2CCN(C(c3ccc(F)cc3)c3ccc(F)cc3)CC2)c(OC)c1OC the results were HCMV inh 18, Pf growth 96h 6.7µM* and Pf growth 48h 9.5µM*.
For COc1cc(C#CC#CCN2CCCCC2)ccc1O the results were Sm TGR inh inconclusive, HCMV inh -6, Pf growth 96h 20%, Giardia FBPA inh -7% and Pf growth 48h 8.3µM*.
Screening CCOC(=O)Cc1nnc(NC(=O)C23CC4CC(CC(C4)C2)C3)s1 returned Sm TGR inh 13%, HCMV inh 3, Pf growth 96h inconclusive, Giardia FBPA inh -3% and Pf growth 48h 13µM*.
Screening Cc1cc(C)c(OCC(O)CN2CCN(C(=O)c3ccccc3)CC2)c(C)c1 (centres undefined) returned Sm TGR inh 5%, HCMV inh 11, Pf growth 96h 6.6µM*, Giardia FBPA inh inconclusive and Pf growth 48h inconclusive.
Screening COc1ccc(-c2cccc(C(=O)Nc3ccccc3C)c2)cc1 returned Sm TGR inh 1%, HCMV inh inconclusive, Pf growth 96h 9.3µM*, Giardia FBPA inh 0% and Pf growth 48h 4%.
For COc1ccc(-c2cnc3c(NC=O)cc(-c4cccc(NS(C)(=O)=O)c4)cn23)cc1OC the results were HCMV inh 125.
Screening CC(C)Cn1c(N)c(C(=O)COC(=O)c2ccc(O)cc2O)c(=O)n(C)c1=O returned Sm TGR inh -3%, HCMV inh -24, Pf growth 96h 10% and Pf growth 48h -28%.
`Cc1cc(C)nc(OC(=O)c2ccc(Cl)cc2Cl)n1` gave Sm TGR inh 22µM*, HCMV inh -102*, Pf growth 96h 48%, Giardia FBPA inh -4% and Pf growth 48h 9%.
Screening COc1ccc(Nc2nc(N)nc(CN3CCC(Cc4ccccc4)CC3)n2)cc1 returned Sm TGR inh -13%, HCMV inh 2, Pf growth 96h -27%, Giardia FBPA inh 4% and Pf growth 48h 5.9µM*.
`[N-]=C=C1C(=S)NC(=O)[C@H]([n+]2ccccc2)[C@H]1c1ccc(Cl)cc1` gave Sm TGR inh -19%, HCMV inh 31, Pf growth 96h inconclusive, Giardia FBPA inh 1% and Pf growth 48h inconclusive.
Screening COc1ccc(-c2nn(-c3ccccc3)cc2/C=N/O)cc1 returned Sm TGR inh 13%, HCMV inh 32, Pf growth 96h 6%, Giardia FBPA inh 4% and Pf growth 48h inconclusive.
For COC(=O)c1ccccc1NC1CC(=O)N(c2c(C)cccc2C)C1=O (centres undefined) the results were Sm TGR inh 7.1µM*, HCMV inh 15, Giardia FBPA inh -3% and Pf growth 48h -20%.
`Cc1ccc(NC(=O)CSc2nc3ccccc3c3nc(CCn4c(C)nc5ccccc54)nn23)cc1F` gave Sm TGR inh -1% and HCMV inh -11.
`Cc1ccc(C(=O)OCC(=O)N2CCC(Cc3ccccc3)CC2)cc1N` gave Sm TGR inh 2%, HCMV inh 28, Pf growth 96h 22%, Giardia FBPA inh 7% and Pf growth 48h -19%.
`O=C(NC(c1ccccc1)c1ccccc1)c1ccc(CO)cc1` gave Sm TGR inh -11%, HCMV inh -15, Pf growth 96h inconclusive, Giardia FBPA inh 14% and Pf growth 48h inconclusive.
CCOc1ccc(C(C(=O)NCC2CCCO2)N(C(=O)c2snc(C(N)=O)c2N)c2ccccc2F)cc1 (centres undefined) was read as Sm TGR inh -1%, HCMV inh 12, Pf growth 96h inconclusive and Pf growth 48h inconclusive.
For CC1CCN(C(=O)c2ncn3c2C(=O)NC[C@@H]3C)CC1 the results were HCMV inh -14.
O=C(CSC1=Nc2ccccc2C2=NC(Cc3ccccc3)C(=O)N12)Nc1ccccc1F (centres undefined) was read as Sm TGR inh 3% and HCMV inh 5.
Cn1c(=O)c2c(nc(SCCN3CCOCC3)n2C)n(C)c1=O was read as Sm TGR inh 4%, HCMV inh 27, Pf growth 96h 3.7µM*, Giardia FBPA inh -12% and Pf growth 48h inconclusive.
